The record followed here is publication PMC3218832.

Among the targets are RELARELA (p65 homodimer) (Homo sapiens, UniProt Q04206 1-307); p50p50 homodimer (Homo sapiens, UniProt P19838 7-356); RELB subunit;p50 subunit (Homo sapiens;Homo sapiens, UniProt Q01201;P19838 120-401;7-356).
Assay in all cases: protein binding microarray; high values mean tight binding
Holding throughout (conditions): dsDNA, one strand shown

In the next test the target is T1, p52p52 homodimer (Homo sapiens, UniProt Q00653 4-332).
T1 sequence: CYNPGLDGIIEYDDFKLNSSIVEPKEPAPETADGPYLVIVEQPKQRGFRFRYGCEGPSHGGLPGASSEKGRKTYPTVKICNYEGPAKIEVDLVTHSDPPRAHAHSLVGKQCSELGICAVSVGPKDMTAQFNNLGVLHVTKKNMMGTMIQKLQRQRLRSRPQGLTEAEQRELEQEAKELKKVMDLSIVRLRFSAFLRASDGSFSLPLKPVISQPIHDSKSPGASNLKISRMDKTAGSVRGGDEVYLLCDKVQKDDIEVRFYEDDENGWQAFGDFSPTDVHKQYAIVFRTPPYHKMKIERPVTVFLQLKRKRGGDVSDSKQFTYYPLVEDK

For test [1], the target named is RELA (p65) subunit of heterodimer;p50 subunit (Homo sapiens;Homo sapiens, UniProt Q04206;P19838 1-307;7-356).
Chain of RELA (p65) subunit of heterodimer;p50 subunit (Q04206 1-307, chain 1 of 2): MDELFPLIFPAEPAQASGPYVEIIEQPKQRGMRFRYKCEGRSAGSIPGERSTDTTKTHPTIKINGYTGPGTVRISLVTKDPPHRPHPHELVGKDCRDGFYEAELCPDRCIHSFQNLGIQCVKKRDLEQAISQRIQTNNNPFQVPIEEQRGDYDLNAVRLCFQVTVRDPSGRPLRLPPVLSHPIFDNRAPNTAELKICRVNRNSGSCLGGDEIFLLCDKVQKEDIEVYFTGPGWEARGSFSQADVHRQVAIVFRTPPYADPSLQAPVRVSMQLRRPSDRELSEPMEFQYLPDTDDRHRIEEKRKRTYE
Chain of RELA (p65) subunit of heterodimer;p50 subunit (P19838 7-356, chain 2 of 2): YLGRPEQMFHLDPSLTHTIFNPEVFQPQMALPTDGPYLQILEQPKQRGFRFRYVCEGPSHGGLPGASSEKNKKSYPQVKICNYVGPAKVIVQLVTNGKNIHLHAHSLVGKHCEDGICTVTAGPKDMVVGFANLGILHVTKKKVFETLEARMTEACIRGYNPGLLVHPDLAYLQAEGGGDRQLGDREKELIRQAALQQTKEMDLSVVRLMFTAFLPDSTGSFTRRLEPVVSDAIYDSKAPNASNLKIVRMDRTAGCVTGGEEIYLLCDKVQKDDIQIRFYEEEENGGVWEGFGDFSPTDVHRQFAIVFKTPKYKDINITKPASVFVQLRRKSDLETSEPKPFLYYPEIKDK
Test [2] has as its target RELA (p65) subunit of heterodimer;p52 subunit (Homo sapiens;Homo sapiens, UniProt Q04206;Q00653 1-307;4-332).
In a further test the target is T2, RELB subunit;p52 subunit (Homo sapiens;Homo sapiens, UniProt Q01201;Q00653 120-401;4-332).
T2 sequence 1: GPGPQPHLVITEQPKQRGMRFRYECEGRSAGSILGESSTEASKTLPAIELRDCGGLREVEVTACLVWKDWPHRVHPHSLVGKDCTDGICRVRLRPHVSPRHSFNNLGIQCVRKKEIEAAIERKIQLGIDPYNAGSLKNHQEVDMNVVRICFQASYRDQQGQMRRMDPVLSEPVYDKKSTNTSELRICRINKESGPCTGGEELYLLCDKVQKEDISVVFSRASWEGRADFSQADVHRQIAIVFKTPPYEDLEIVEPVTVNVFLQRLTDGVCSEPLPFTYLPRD
T2 sequence 2: T1 sequence

Test [3] addresses C-Rel subunit;p50 subunit (Homo sapiens;Homo sapiens, UniProt Q04864;P19838 1-285;7-356).
In test [4] the target is T3, C-Rel subunit;p52 subunit (Homo sapiens;Homo sapiens, UniProt Q04864;Q00653 1-285;4-332).
T3 sequence 1: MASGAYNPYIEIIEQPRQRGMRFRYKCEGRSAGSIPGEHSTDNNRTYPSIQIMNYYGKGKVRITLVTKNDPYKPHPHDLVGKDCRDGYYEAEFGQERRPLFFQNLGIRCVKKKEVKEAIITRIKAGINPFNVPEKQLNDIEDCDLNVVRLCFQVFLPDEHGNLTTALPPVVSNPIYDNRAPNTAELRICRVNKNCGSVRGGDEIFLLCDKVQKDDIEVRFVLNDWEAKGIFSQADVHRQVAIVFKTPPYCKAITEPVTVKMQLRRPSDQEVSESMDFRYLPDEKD
T3 sequence 2: T1 sequence

Chain of p50p50 homodimer (P19838 7-356): as the sequence (P19838 7-356, chain 2 of 2) above
Chain of RELARELA (p65 homodimer) (Q04206 1-307): as the sequence (Q04206 1-307, chain 1 of 2) above

For the sequence GGAAGAGCCCT, the binding signal in the test with RELARELA (p65 homodimer) was -0.298 z-score; with p50p50 homodimer, -0.632 z-score; in the test with p52p52 homodimer it was -0.649 z-score; in [1] it was -0.191 z-score; in [2] it was -0.503 z-score; with RELB subunit;p50 subunit, -0.91 z-score. For the same sequence, the values for the binding signal (in the test with RELB subunit;p52 subunit; in test [3]; in test [4]) were -0.727 z-score, -0.606 z-score and -0.318 z-score, respectively.
Regarding AGGTGTCCCCC, the binding signal was 0.286 z-score with RELARELA (p65 homodimer); 1.17 z-score with p50p50 homodimer; 0.966 z-score in the test with p52p52 homodimer; 1.2 z-score in test [1]; 1.19 z-score in test [2]; 1.21 z-score with RELB subunit;p50 subunit. Moreover, the binding signal worked out at 1.46 z-score in the test with RELB subunit;p52 subunit, 1.14 z-score in test [3] and 1.02 z-score in test [4].
For AGGTGACTCCT, the binding signal was -0.642 z-score in the test with RELARELA (p65 homodimer); -0.518 z-score in the test with p50p50 homodimer; -0.228 z-score with p52p52 homodimer; -0.661 z-score in test [1]; -0.704 z-score in [2]; -0.778 z-score with RELB subunit;p50 subunit. Also, the binding signal with RELB subunit;p52 subunit was -0.791 z-score; in test [3], -0.985 z-score; in [4], -0.779 z-score.
Take CAAATTACCCT: the binding signal with RELARELA (p65 homodimer) is 0.402 z-score; with p50p50 homodimer, 1.05 z-score; in the test with p52p52 homodimer, 0.802 z-score; in test [1] it was 0.662 z-score; in test [2], 0.929 z-score; with RELB subunit;p50 subunit it was 0.64 z-score. The binding signal in the test with RELB subunit;p52 subunit is 0.781 z-score; in [3], 0.509 z-score; in test [4], 0.784 z-score.
Turning to AAGGTTATCCC, the binding signal in the test with RELARELA (p65 homodimer) was -0.0178 z-score; with p50p50 homodimer it was -0.0329 z-score; with p52p52 homodimer, 0.0211 z-score; in test [1], -0.139 z-score; in [2] it was -0.074 z-score; with RELB subunit;p50 subunit, -0.236 z-score. Further, the binding signal in the test with RELB subunit;p52 subunit was -0.173 z-score; in test [3], -0.0847 z-score; in test [4], -0.165 z-score.
For CAAGGCCCCCT, the binding signal in the test with RELARELA (p65 homodimer) is -1.53 z-score; with p50p50 homodimer, 0.645 z-score; with p52p52 homodimer, 0.212 z-score; in [1] it was 0.0559 z-score; in test [2] it was 0.254 z-score; with RELB subunit;p50 subunit, 0.314 z-score. Also, the binding signal with RELB subunit;p52 subunit is 0.508 z-score; in test [3], -0.126 z-score; in test [4], -0.139 z-score.
As to AAGTACCTCCT, the binding signal with RELARELA (p65 homodimer) is 0.111 z-score; with p50p50 homodimer, 0.67 z-score; with p52p52 homodimer it was 0.0441 z-score; in test [1] it was 0.737 z-score; in test [2], -0.123 z-score; with RELB subunit;p50 subunit, 0.852 z-score. Also, the binding signal is 0.227 z-score with RELB subunit;p52 subunit, 0.224 z-score in test [3] and -0.202 z-score in test [4].
With AAAGATGTCCC, the binding signal with RELARELA (p65 homodimer) amounted to 0.336 z-score; in the test with p50p50 homodimer it was 0.646 z-score; with p52p52 homodimer, 0.345 z-score; in test [1], 0.492 z-score; in test [2], 0.185 z-score; in the test with RELB subunit;p50 subunit, 0.741 z-score. The binding signal with RELB subunit;p52 subunit is 0.487 z-score; in test [3], 0.497 z-score; in test [4], -0.0919 z-score.
For GGATAAATCCC, the binding signal in the test with RELARELA (p65 homodimer) came to 0.859 z-score; with p50p50 homodimer, 0.48 z-score; in the test with p52p52 homodimer it was 0.567 z-score; in [1], 0.64 z-score; in test [2], 0.582 z-score; with RELB subunit;p50 subunit, 0.489 z-score. Besides, the binding signal is 0.482 z-score with RELB subunit;p52 subunit, 0.867 z-score in [3] and 0.396 z-score in test [4].
As to CGGTGCCTCCT, the binding signal was -0.441 z-score with RELARELA (p65 homodimer); -0.702 z-score in the test with p50p50 homodimer; -0.485 z-score with p52p52 homodimer; -0.873 z-score in test [1]; -0.611 z-score in test [2]; -0.763 z-score in the test with RELB subunit;p50 subunit. Besides, the binding signal was -0.769 z-score in the test with RELB subunit;p52 subunit, -1.19 z-score in [3] and -0.785 z-score in [4].
With AGAAGTCCCCC, the binding signal was determined as 0.863 z-score with RELARELA (p65 homodimer); 1.4 z-score with p50p50 homodimer; 1.58 z-score with p52p52 homodimer; 1.97 z-score in test [1]; 1.75 z-score in [2]; 2.05 z-score in the test with RELB subunit;p50 subunit. Moreover, the binding signal came out at 2.01 z-score in the test with RELB subunit;p52 subunit, 1.53 z-score in test [3] and 1.63 z-score in test [4].
As to AAATATCTCCC, the binding signal with RELARELA (p65 homodimer) is 0.144 z-score; with p50p50 homodimer, 0.445 z-score; in the test with p52p52 homodimer, 0.105 z-score; in test [1], 0.12 z-score; in test [2], -0.105 z-score; in the test with RELB subunit;p50 subunit, 0.365 z-score. Further, the binding signal in the test with RELB subunit;p52 subunit is 0.153 z-score; in [3] it was -0.0256 z-score; in test [4], -0.0762 z-score.
As to AGAGAGGTCCT, the binding signal with RELARELA (p65 homodimer) is 0.413 z-score; with p50p50 homodimer, -1.58 z-score; with p52p52 homodimer, -0.36 z-score; in test [1] it was -0.866 z-score; in [2] it was -0.592 z-score; in the test with RELB subunit;p50 subunit it was -0.624 z-score. Besides, the values for the binding signal (with RELB subunit;p52 subunit; in [3]; in test [4]) were -0.363 z-score, -1.31 z-score and -0.537 z-score, respectively.
CAATAGCCCCT: the binding signal with RELARELA (p65 homodimer) is -0.581 z-score; with p50p50 homodimer it was 1.17 z-score; in the test with p52p52 homodimer, 0.673 z-score; in [1], 0.506 z-score; in [2], 0.808 z-score; in the test with RELB subunit;p50 subunit, 0.574 z-score. Further, the binding signal in the test with RELB subunit;p52 subunit was 0.89 z-score; in test [3] it was 0.189 z-score; in test [4], 0.555 z-score.
As for AGAGGTGTCCT, the binding signal in the test with RELARELA (p65 homodimer) was -0.184 z-score; with p50p50 homodimer it was -1.69 z-score; with p52p52 homodimer it was -0.541 z-score; in test [1], -0.927 z-score; in test [2], -0.707 z-score; with RELB subunit;p50 subunit it was -0.854 z-score. For the same sequence, the binding signal is -0.664 z-score with RELB subunit;p52 subunit, -1.22 z-score in [3] and -0.658 z-score in test [4].
